Screening data deposited in PubChem by National Center for Advancing Translational Sciences (NCATS).
Shown are actives, neighbours in structure and some others; about 1.1% of the full set was active somewhere.
TrxR1 substrate: qHTS Assay for Substrates of Mammalian Selenoprotein Thioredoxin Reductase 1 (TrxR1): qHTS. Thioredoxin reductase 1, cytoplasmic (Rattus norvegicus), O89049. Potency, µM (top dose mostly 114 µM), without a hit: top-dose activity change, negative = substrate turnover. 0.01% of 390,000 active. purified TrxR1 substrate turnover, NADPH consumption readout; note: nearly all actives have a fitted effect of over 50% in size
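Rat TrxR1, dispensed at 90 nM, was prereduced with 400 uM NADPH (final) for 5 min at ~22 deg C, then incubated with compound 15 min before 400 uM selenite. A first-read NADPH fluorescence drop versus no-compound background flagged substrates.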
RGS4 inh: Inhibitors of Regulator of G Protein Signaling (RGS) 4: qHTS; Potency, µM (top dose mostly 114 µM), without a hit: at the top dose activity change, negative = inhibition, usual class: inhibitors; Transcreener GDP fluorescence polarization, RGS4-accelerated GTP hydrolysis; 0.039% of 390,000 active; note: nearly all actives have a fitted effect of over 75% in size
Target sequence (P49798 whole entry, looked up): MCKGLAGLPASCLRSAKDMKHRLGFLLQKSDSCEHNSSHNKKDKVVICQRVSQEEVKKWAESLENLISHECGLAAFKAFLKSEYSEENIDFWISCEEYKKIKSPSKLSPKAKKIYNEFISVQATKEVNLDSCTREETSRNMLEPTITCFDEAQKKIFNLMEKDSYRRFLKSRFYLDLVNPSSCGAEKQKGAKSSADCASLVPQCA
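MLSMR compounds (23 nl, pin-transferred) preincubated 10 min at room temperature with a 500nM (2x) first reagent, then RGS4 at 900nM (2x) plus Transcreener GDP mix added; fluorescence polarization (620/688 nm) read before and after 90 min at 30 °C.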
TrxR1 inh: qHTS Assay for Inhibitors of Mammalian Selenoprotein Thioredoxin Reductase 1 (TrxR1): qHTS; Thioredoxin reductase 1, cytoplasmic (Rattus norvegicus), O89049; recombinant rTrxR1, NADPH fluorescence consumption, selenite substrate; Potency, µM (highest dose often 114 µM), without a hit: top-dose activity change, negative = inhibition, most hits filed as inhibitors; 1% of 390,000 active; note: nearly all actives have a fitted effect of over 65% in size
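Rat TrxR1 (90 nM in the dispensed reagent) was pre-reduced with 400 uM NADPH for 5 min at room temperature, then incubated with compound for 15 min. After 400 uM selenite was added, NADPH fluorescence (Ex 340/Em 450 nm) was followed for 8 min.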
mIDH1 inhibitor: qHTS for Inhibitors of mutant isocitrate dehydrogenase 1 (IDH1): qHTS | Isocitrate dehydrogenase [NADP] cytoplasmic (Homo sapiens), O75874 | IDH1-R132H enzyme, NADPH consumption, diaphorase/resazurin fluorescence | Potency, µM (series often up to 76.6 µM), for the others: at the highest dose activity change, negative = inhibition, actives largely listed as inhibitors | 0.093% of 390,000 active | AID 602179, 2012; note: nearly all actives have a fitted effect of over 65% in size
Target sequence (O75874 whole entry R132H, stated change not applied): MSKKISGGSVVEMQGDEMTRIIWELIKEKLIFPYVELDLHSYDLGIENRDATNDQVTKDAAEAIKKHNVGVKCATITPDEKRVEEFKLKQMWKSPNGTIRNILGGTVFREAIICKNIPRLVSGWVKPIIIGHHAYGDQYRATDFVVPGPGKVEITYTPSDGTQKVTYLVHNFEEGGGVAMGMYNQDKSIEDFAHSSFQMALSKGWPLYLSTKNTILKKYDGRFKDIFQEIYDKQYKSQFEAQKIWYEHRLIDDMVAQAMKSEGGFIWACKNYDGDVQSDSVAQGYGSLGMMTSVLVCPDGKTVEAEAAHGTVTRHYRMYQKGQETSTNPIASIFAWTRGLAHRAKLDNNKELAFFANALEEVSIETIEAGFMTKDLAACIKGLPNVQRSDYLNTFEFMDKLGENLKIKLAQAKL
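IDH1-R132H (0.5 ug/mL dispensed) in pH 7.5 Tris buffer was preincubated 30 min with compound, then given a substrate mix of 0.016 mM NADPH and 2 mM alpha-KG for 80 min at room temperature; remaining NADPH was read by diaphorase/resazurin fluorescence.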
Eya2 inh: qHTS Assay for Inhibitors of the Phosphatase Activity of Eya2 | Potency, µM (top dose mostly 76.9 µM), for the others: top-dose activity, negative = inhibition, usual class: inhibitors | recombinant Eya2, OMFP fluorescence dephosphorylation (OMFP is methylfluorescein phosphate) | 0.006% of 330,000 active | Protein phosphatase EYA2 (Homo sapiens), O00167
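Eya2 protein (added as 0.2 uM solution) was preincubated with compound for 10 min at ambient temperature in 50 mM HEPES pH 7.5, 50 mM NaCl, 5 uM MgCl2, 0.05% BSA, 1 mM DTT. OMFP (added at 50 uM) then reacted 10 min; fluorescence read at 485/525 nm.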
Numbers without * were called inactive; ! = not active in a repeat; [ ] = another dose, or the depositor's remark. Calls come from the whole dose curve; as a rule, active = well fitted curve in the direction sought with a large enough effect; inconclusive = small, poorly fitted or top-dose-only effect, or another doubt; inactive = no such curve, though single readings can be large; an effect the other way counts as inactive or inconclusive. % is set by controls: 0 for no effect and ±100 for the full control effect; potency is the fitted concentration of half-maximal effect.

How did CC(C)(C)C(=O)Nc1cc2c3c(c1)CC(=O)N3CCC2 do in these assays?
TrxR1 substrate: 5%; RGS4 inh: 5%; TrxR1 inh: 37%; mIDH1 inhibitor: -6%; Eya2 inh: -1%

How did COc1cc2oc(=O)c(CC(=O)NCc3ccc(OC)c(OC)c3)c(C)c2cc1Cl do in these assays?
TrxR1 substrate: 12%; RGS4 inh: -6%; TrxR1 inh: 13%; mIDH1 inhibitor: -17%

How did COc1ccccc1CNC(=O)c1cc(C(=O)CC(C)C)c[nH]1 do in these assays?
TrxR1 substrate: 8%; RGS4 inh: 1%; TrxR1 inh: 22%; mIDH1 inhibitor: 4%; Eya2 inh: 8%

What do the screens show for `C[N+]1=C(/C=C/Nc2ccccc2Cl)C(C)(C)c2ccccc21`?
TrxR1 substrate: -14%; RGS4 inh: inconclusive; TrxR1 inh: -25%; mIDH1 inhibitor: 7%; Eya2 inh: -1%

What do the screens show for `Cc1ccc(-c2cc(C(=O)O)c3ccccc3n2)s1`?
TrxR1 substrate: 827%; RGS4 inh: 19%; TrxR1 inh: 79µM*; mIDH1 inhibitor: -10%; Eya2 inh: 2%

Results for N#C/C(=C\c1ccccc1)C(=O)NNS(=O)(=O)c1cccc([N+](=O)[O-])c1 ?
TrxR1 substrate: -2%; RGS4 inh: -15%; TrxR1 inh: 10µM*; mIDH1 inhibitor: -9%; Eya2 inh: 5%

How did Cc1ccc(-c2csc3nc(C)n(-n4c(C)ccc4C)c(=O)c23)o1 do in these assays?
TrxR1 substrate: -3%; RGS4 inh: inconclusive; TrxR1 inh: 18µM*; mIDH1 inhibitor: 7%; Eya2 inh: 9%

Results for O=C1NC(Cc2c[nH]c3ccccc23)C(=O)N1c1ccc(F)cc1 (stereo unspecified) ?
TrxR1 substrate: 2%; RGS4 inh: -20%; TrxR1 inh: -6%; mIDH1 inhibitor: 8%; Eya2 inh: -2%

Results for CC(=O)C1=C(O)C(=O)N(CCC(=O)O)C1c1ccccc1Cl (stereo unspecified) ?
TrxR1 substrate: -4%; RGS4 inh: 24%; TrxR1 inh: -5%; mIDH1 inhibitor: 2%; Eya2 inh: 3%

Results for O=C(N/N=C/c1ccc([N+](=O)[O-])o1)c1sc2ccccc2c1Cl ?
TrxR1 substrate: 5%; RGS4 inh: inconclusive; TrxR1 inh: 79µM*; mIDH1 inhibitor: 6%; Eya2 inh: 8%

Results for Cc1cccc(OCC(=O)N(Cc2ccccc2)c2ccccn2)c1 ?
TrxR1 substrate: -4%; RGS4 inh: 12%; TrxR1 inh: 13%; mIDH1 inhibitor: 1%

What do the screens show for `COC(=O)c1sc(N)c(C(=O)OC)c1COC(=O)c1c(C)noc1C`?
TrxR1 substrate: 3%; RGS4 inh: -10%; TrxR1 inh: 21%; mIDH1 inhibitor: -3%; Eya2 inh: -6%

What do the screens show for `O=C(O)c1cccc(-n2cccc2/C=C/[N+](=O)[O-])c1`?
TrxR1 substrate: 6%; RGS4 inh: -41%; TrxR1 inh: 10µM*; mIDH1 inhibitor: 8%; Eya2 inh: 17%

What do the screens show for `COC(=O)C(NC(=O)CCc1c(C)nc2cc(-c3cccc(F)c3)nn2c1C)C(C)C` (stereo unspecified)?
TrxR1 substrate: 25%; RGS4 inh: -6%; TrxR1 inh: inconclusive; mIDH1 inhibitor: 1%

How did Cc1cccc(N2C(=O)CC(Sc3ccccc3C(=O)O)C2=O)c1 (stereo unspecified) do in these assays?
TrxR1 substrate: -3%; RGS4 inh: -52%; TrxR1 inh: 56µM*; mIDH1 inhibitor: 6%; Eya2 inh: 5%

What do the screens show for `CCOC(=O)c1ccc(N2C(=O)C3C(C2=O)C(C(=O)c2ccc(Cl)cc2)N2CCCC32)cc1` (stereo unspecified)?
TrxR1 substrate: -1%; RGS4 inh: -36%; TrxR1 inh: 3.5µM*; mIDH1 inhibitor: 5%; Eya2 inh: -12%

How did O=C(Nn1cnnc1)c1cc([N+](=O)[O-])cc([N+](=O)[O-])c1 do in these assays?
TrxR1 substrate: -12%; RGS4 inh: 27%; TrxR1 inh: -12%; mIDH1 inhibitor: 1%; Eya2 inh: 3%

What do the screens show for `CC1(C)CC(=O)C(CS(=O)(=O)c2ccccc2)=C(Cl)C1`?
TrxR1 substrate: 4%; RGS4 inh: -7%; TrxR1 inh: 28µM*; mIDH1 inhibitor: 11%; Eya2 inh: -1%

What do the screens show for `N#C/C(=C\c1ccc(N2CCOCC2)o1)C(=O)NC1CCCCC1`?
TrxR1 substrate: -22%; RGS4 inh: -17%; TrxR1 inh: inconclusive; mIDH1 inhibitor: -14%; Eya2 inh: 26%

Results for COc1ccc(NC(=S)NC(NC(=O)CCl)C(Cl)(Cl)Cl)c([N+](=O)[O-])c1 (stereo unspecified) ?
TrxR1 substrate: 1%; RGS4 inh: inconclusive; TrxR1 inh: 10µM*; mIDH1 inhibitor: 21%; Eya2 inh: 5%

What do the screens show for `O=c1[nH]cnc2c1cnn2Cc1ccccc1Cl`?
TrxR1 substrate: 3%; RGS4 inh: 12%; TrxR1 inh: 25%; mIDH1 inhibitor: -3%; Eya2 inh: inconclusive

What do the screens show for `CN(C)CC(CCC(CN(C)C)C(=O)c1ccccc1)C(=O)c1ccccc1` (stereo unspecified)?
TrxR1 substrate: 4%[57.1 µM]; RGS4 inh: -49%; TrxR1 inh: 2.8µM*; mIDH1 inhibitor: 1%; Eya2 inh: -2%

How did O=C(NCCc1ccccc1)c1ccc2nc(-c3ccco3)c(-c3ccco3)nc2c1 do in these assays?
TrxR1 substrate: -1%; RGS4 inh: inconclusive; TrxR1 inh: 3.2µM*; mIDH1 inhibitor: -3%; Eya2 inh: 0%

Results for CCOC(=O)C1CCN(C(=O)C(=O)N2CCC(C(=O)OCC)CC2)CC1 ?
TrxR1 substrate: -7%; RGS4 inh: 4%; TrxR1 inh: 9%; mIDH1 inhibitor: 0%; Eya2 inh: -6%

Results for COc1cc(CN2c3ccccc3C(=O)CS2(=O)=O)cc(OC)c1 ?
TrxR1 substrate: 6%; RGS4 inh: 8%; TrxR1 inh: inconclusive; mIDH1 inhibitor: 28%; Eya2 inh: -8%

How did Cc1c(C(=O)NN2CCCCC2)nn(-c2ccc(Cl)cc2Cl)c1-c1ccc(I)cc1 do in these assays?
RGS4 inh: 30µM*!; Eya2 inh: -17%

How did Cc1onc(-c2c(F)cccc2Cl)c1C(=O)NC1CCCCCC1 do in these assays?
TrxR1 substrate: -1%; RGS4 inh: -15%; TrxR1 inh: 17%; mIDH1 inhibitor: 4%; Eya2 inh: 12%
